PubChem BioAssay (Tox21)
Values joined by “and” are separate entries in the source; they are usually repeats but may differ in a detail not shown here. Equal values may be shown once. Records with an inconclusive call do not appear. Where a call stands in place of a potency, no number is given. Where a structure was tested more than once in an assay, its records may differ in their call. Active and inactive are the calls of the source. Unless noted, the call rests on the fitted dose curve.

Tests used:
[1] = Nuclear factor erythroid 2-related factor 2/antioxidant responsive element (Nrf2/ARE) small molecule agonists: qHTS cell viability counter screen in human keratinocytes (AID 1919968; active means well fitted curve in the direction sought with a large enough effect in the repeat runs; an effect the other way counts as inactive or inconclusive; further: nearly all actives have a fitted effect of over 55% in size)
Outline: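 In human HaCaT keratinocytes stably expressing an ARE-driven luciferase, compound exposure lasted 23 h at 37 C under 5% CO2. Viable cells are quantified with a protease-based fluorogenic reagent (CellTiter-Fluor) read 1 h after addition.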

[2] = Nuclear factor erythroid 2-related factor 2/antioxidant responsive element (Nrf2/ARE) small molecule agonists: luciferase reporter gene qHTS assay in human keratinocytes (AID 1919969); further: nearly all actives have a fitted effect of over 35% in size; further: potency means the concentration at half of the fitted maximal effect
[3] = biological target: Gonadotropin-releasing hormone receptor (Homo sapiens) (UniProt P30968); assay: Human gonadotropin-releasing hormone receptor (GnRHR) small molecule agonists, calcium flux assay in GnRHR-HEK293 cells (AID 1920063); further: nearly all actives have a fitted effect of over 35% in size
Sequence of Gonadotropin-releasing hormone receptor (Homo sapiens) (P30968 whole entry, looked up): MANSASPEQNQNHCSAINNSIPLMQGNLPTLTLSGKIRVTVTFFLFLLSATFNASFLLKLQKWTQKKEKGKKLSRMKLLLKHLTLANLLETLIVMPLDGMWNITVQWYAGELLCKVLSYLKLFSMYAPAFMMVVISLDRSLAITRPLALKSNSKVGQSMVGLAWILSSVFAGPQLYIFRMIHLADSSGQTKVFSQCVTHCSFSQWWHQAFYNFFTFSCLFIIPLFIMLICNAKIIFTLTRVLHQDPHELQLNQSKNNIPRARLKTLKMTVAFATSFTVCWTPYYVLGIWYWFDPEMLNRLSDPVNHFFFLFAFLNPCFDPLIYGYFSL
Outline: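 Intracellular calcium rise is the read-out: engineered human GnRHR HEK293 cells, dye-loaded, are exposed to DMSO-dissolved compounds and fluorescence at Ex/Em 480/540 is tracked for 3 min.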

[4] = biological target: KiSS-1 receptor (Homo sapiens) (UniProt Q969F8); assay: Human kisspeptin (KISS1R) small molecule agonists, calcium flux assay in KISS1R-HEK293 cells (AID 1920064; active means well fitted curve in the direction sought with a large enough effect in the repeat runs; an effect the other way counts as inactive or inconclusive)
Sequence of KiSS-1 receptor (Homo sapiens) (Q969F8 whole entry, looked up): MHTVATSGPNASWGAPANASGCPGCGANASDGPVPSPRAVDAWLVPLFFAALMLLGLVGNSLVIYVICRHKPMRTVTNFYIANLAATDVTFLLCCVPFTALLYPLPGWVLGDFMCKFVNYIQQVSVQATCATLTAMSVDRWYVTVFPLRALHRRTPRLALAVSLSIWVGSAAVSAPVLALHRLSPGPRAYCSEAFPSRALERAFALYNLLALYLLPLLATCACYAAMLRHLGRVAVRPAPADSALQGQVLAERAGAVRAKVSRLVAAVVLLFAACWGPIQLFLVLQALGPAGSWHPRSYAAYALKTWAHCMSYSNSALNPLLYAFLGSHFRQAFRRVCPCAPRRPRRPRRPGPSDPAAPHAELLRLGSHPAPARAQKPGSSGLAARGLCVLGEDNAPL
Outline: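 Concentration-response testing used 15 concentrations in triplicate on human KISS1R-expressing HEK293 cells. Calcium-dependent fluorescence (Ex/Em 480/540) was followed kinetically for 3 min after compound transfer.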

[5] = G protein-coupled receptor (GPCR) small molecule agonists, calcium flux assay: HEK293 wild type cell line counter screen (AID 1920065)
Outline: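 Fluorescence intensity signals activation. After overnight (18 h) culture and a 1 h calcium dye load at 37 C, compounds are added by pin tool and the plate read at 480/540 nm for 3 min in 1 s steps.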

[6] = p53 small molecule agonists, cell-based qHTS assay with human liver microsomes (AID 1963577);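 further: p53 response element beta-lactamase reporter cells with liver microsomes plus NADPH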
Outline: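 Metabolically competent format: test substances, human liver microsomes and NADPH (both 0.5 mg/mL final) incubated with p53RE-bla cells 16 h at 37 C. Beta-lactamase reporter signal then quantified by fluorescence.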

[7] = p53 small molecule agonists, cell-based qHTS assay with rat liver microsomes (AID 1963578)
Outline: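 Each plate received p53RE-bla cells, then compound, then rat liver microsomes and NADPH (both 0.5 mg/mL final). Plates were held 16 h at 37 C, and beta-lactamase activity was detected with LiveBLAzer over 2 h.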

[8] = p53 small molecule agonists, cell-based qHTS assay with human liver microsomes: qHTS cell viability counter screen (AID 1963579); further: nearly all actives have a fitted effect of over 45% in size
Outline: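 Tox21 library compounds, delivered from DMSO stocks, were tested on p53RE-bla cells together with 0.5 mg/mL human liver microsomes and 0.5 mg/mL NADPH (final) over 16 h at 37 C; CellTiter-Glo luminescence served as the cytotoxicity measure.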

[9] = p53 small molecule agonists, cell-based qHTS assay with rat liver microsomes: qHTS cell viability counter screen (AID 1963580); further: nearly all actives have a fitted effect of over 45% in size
Outline: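 Cytotoxicity counter screen: intracellular ATP read by CellTiter-Glo luminescence in the p53 reporter wells. HCT-116 p53RE-bla cells were treated for 16 h at 37 C alongside rat liver microsomes and NADPH, each 0.5 mg/mL final.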

[10] = p53 small molecule agonists, cell-based qHTS assay: qHTS cell viability counter screen (AID 1963581); further: nearly all actives have a fitted effect of over 45% in size
Outline: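 Luminescence from CellTiter-Glo, reflecting ATP content, serves as the cytotoxicity measure; it is taken after the 2 h reporter substrate step in HCT-116 p53RE-bla cells dosed for 16 h at 37 C.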

[11] = p53 small molecule agonists, cell-based qHTS assay (AID 1963582; active means well fitted activation curve with a large enough effect in the signal ratio in the repeat runs, not every such curve was filed as active; the % refers to the signal ratio)
Outline: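 After plating, p53RE-bla cells sat 5 h in the incubator; compounds or DMSO vehicle were pinned in; a 16 h incubation at 37 C followed; FRET substrate was added and, 2 h later at RT, fluorescence was measured.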

[12] = biological target: 5-hydroxytryptamine receptor 2A (Homo sapiens) (UniProt P28223); assay: 5-hydroxytryptamine receptor 2A (HTR2A) small molecule antagonists, cell-based qHTS assay (AID 1963586); further: nearly all actives have a fitted effect of over 45% in size
Sequence of 5-hydroxytryptamine receptor 2A (Homo sapiens) (P28223 whole entry, looked up): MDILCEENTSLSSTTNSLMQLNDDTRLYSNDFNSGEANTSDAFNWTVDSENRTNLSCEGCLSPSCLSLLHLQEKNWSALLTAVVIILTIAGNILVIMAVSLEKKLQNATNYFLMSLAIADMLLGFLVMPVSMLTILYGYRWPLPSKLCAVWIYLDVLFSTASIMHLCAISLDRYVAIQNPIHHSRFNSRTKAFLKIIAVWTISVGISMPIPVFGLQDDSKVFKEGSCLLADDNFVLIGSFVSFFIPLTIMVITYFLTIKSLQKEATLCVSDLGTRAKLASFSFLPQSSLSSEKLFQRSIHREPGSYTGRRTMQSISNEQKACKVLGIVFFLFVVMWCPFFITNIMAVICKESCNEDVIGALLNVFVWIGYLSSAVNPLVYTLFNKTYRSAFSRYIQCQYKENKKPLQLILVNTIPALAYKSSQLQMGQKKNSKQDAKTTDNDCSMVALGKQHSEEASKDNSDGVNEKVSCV
Outline: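 CHO cells stably expressing human HTR2A were plated for 18 h at 37 C, then loaded with calcium dye for 1 h. Compounds were preincubated 5 min at room temperature before DOI (4 nM solution) was added. Kinetic fluorescence was read for 3 min.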

[13] = biological target: 5-hydroxytryptamine receptor 2A (Homo sapiens) (UniProt P28223); assay: 5-hydroxytryptamine receptor 2A (HTR2A) small molecule agonists, cell-based qHTS assay (AID 1963587); further: nearly all actives have a fitted effect of over 30% in size
Outline: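 Kinetic calcium-flux fluorescence (2 min, 1 sec intervals) after compound addition in agonist mode. HTR2A-CHO cells were cultured 18 h, then dye-loaded 1 h at 37 C.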

[14] = biological target: Muscarinic acetylcholine receptor M1 (Homo sapiens) (UniProt P11229); assay: Cholinergic receptor muscarinic 1 (CHRM1) small molecule antagonists, cell-based qHTS assay (AID 1963588); further: nearly all actives have a fitted effect of over 40% in size
Sequence of Muscarinic acetylcholine receptor M1 (Homo sapiens) (P11229 whole entry, looked up): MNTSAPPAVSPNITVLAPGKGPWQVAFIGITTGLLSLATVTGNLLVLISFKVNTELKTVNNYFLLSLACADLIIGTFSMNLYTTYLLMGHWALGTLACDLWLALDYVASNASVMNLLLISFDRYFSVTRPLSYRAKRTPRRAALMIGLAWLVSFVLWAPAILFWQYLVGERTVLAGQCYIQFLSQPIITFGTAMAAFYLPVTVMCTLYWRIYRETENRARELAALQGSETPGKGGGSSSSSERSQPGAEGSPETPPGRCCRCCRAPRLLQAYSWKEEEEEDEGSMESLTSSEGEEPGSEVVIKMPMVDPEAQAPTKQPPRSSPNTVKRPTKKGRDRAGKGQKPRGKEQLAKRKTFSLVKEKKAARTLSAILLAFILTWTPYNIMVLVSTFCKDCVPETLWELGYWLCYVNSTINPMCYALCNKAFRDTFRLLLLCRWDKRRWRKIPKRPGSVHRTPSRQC
Outline: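 Compounds were tested at 15 concentrations in three independent runs. Dye-loaded CHRM1-CHO cells were exposed 5 min at room temperature before stimulation by acetylcholine added at 50nM. Intracellular calcium was read kinetically on FDSS for 3 min.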

[15] = cAMP Responsive Elements (CRE) small molecule antagonists, cell-based qHTS assay (AID 1963591; active means well fitted inhibition curve with a large enough effect in the signal ratio in the repeat runs, not every such curve was filed as active; the % refers to the signal ratio)
Outline: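 Stimulation used NKH477 at a final 0.25 uM for 3 h in compound-treated CRE-bla HEK293T cells, seeded 18 h beforehand. Reporter activity was measured with LiveBLAzer B/G FRET substrate after 2 h at room temperature.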

[16] = biological target: D(2) dopamine receptor (Homo sapiens) (UniProt P14416); assay: Dopamine D2 receptor (DRD2) small molecule agonists, cell-based qHTS assay (AID 1963594); further: nearly all actives have a fitted effect of over 35% in size
Sequence of D(2) dopamine receptor (Homo sapiens) (P14416 whole entry, looked up): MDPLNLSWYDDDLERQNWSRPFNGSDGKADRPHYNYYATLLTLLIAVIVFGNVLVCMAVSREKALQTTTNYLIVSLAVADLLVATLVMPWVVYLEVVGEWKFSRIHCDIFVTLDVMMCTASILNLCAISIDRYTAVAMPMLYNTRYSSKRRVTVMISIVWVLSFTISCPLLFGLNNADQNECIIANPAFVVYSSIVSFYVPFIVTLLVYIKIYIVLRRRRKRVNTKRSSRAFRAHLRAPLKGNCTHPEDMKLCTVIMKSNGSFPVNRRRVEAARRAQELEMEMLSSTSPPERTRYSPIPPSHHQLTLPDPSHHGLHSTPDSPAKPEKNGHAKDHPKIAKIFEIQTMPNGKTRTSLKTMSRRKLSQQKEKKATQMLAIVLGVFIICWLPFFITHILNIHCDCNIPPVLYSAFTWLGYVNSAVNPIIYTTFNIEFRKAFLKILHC
Outline: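 cAMP accumulation in DRD2-HEK293 cells measured by HTRF after 1 h detection; compounds added 10 min before NKH477 (200nM […]) forskolin-analogue stimulation, 30 min at room temperature, with Ro20-1724 present at 0.1 mM final.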

[17] = biological target: D(2) dopamine receptor (Homo sapiens) (UniProt P14416); assay: Dopamine D2 receptor (DRD2) small molecule antagonists, cell-based qHTS assay (AID 1963595; active means well fitted inhibition curve with a large enough effect in the signal ratio in the repeat runs, with a control signal flat; the % refers to the signal ratio)
Outline: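 Cells were plated and grown for 24 h at 37 °C. Ro20-1724 (0.1 mM final) went in first, then compound for 10 min. NKH477 (200 nM) with quinpirole (12 nM) followed for 30 min at RT, then HTRF detection reagents for 1 h.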

[18] = cAMP Responsive Elements (CRE) small molecule agonists, cell-based qHTS assay (AID 1963590)
Outline: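 Compound exposure lasted 3 h at 37 C/5% CO2 in CRE-bla HEK 293T cells grown in assay medium with 10% dialyzed FBS and 25 mM HEPES. Reporter signal came from LiveBLAzer B/G FRET substrate, 2 h, room temperature.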

[19] = biological target: Beta-2 adrenergic receptor (Homo sapiens) (UniProt P07550); assay: Adrenergic beta2 receptor (ADRB2) small molecule antagonists, cell-based qHTS assay (AID 1963592); further: nearly all actives have a fitted effect of over 50% in size; further: potency means the concentration at half of the fitted maximal effect
Sequence of Beta-2 adrenergic receptor (Homo sapiens) (P07550 whole entry, looked up): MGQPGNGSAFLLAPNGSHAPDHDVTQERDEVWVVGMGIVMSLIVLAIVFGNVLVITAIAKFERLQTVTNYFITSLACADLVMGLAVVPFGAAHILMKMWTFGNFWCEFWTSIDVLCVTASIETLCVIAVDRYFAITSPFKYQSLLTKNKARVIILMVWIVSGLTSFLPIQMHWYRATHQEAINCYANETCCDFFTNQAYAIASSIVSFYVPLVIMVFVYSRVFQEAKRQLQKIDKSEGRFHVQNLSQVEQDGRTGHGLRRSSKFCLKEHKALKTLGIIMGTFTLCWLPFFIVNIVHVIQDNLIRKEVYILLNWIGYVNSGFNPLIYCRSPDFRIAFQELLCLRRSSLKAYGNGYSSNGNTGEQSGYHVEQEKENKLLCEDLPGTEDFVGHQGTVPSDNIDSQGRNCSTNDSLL
Outline: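 Assay format: CHO-ADRB2 cells, 18-20hr seeding at 37C/5% CO2, then compound plus 1nM isoproterenol agonist mix for 0.5hr RT. Homogeneous time-resolved fluorescence cAMP detection after 1hr, expressed as 665/615 nm ratio.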

[20] = biological target: Muscarinic acetylcholine receptor M1 (Homo sapiens) (UniProt P11229); assay: Cholinergic receptor muscarinic 1 (CHRM1) small molecule agonists, cell-based qHTS assay (AID 1963589); further: nearly all actives have a fitted effect of over 35% in size
Outline: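 Fluorescent calcium dye reports M1 activation in stably transfected CHO cells. Compounds, 15 concentrations, added after 1 h dye loading at 37 C; kinetic reading at 1 sec intervals.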

Row | Structure (SMILES) | Potency [1] | Potency [2] | Potency [3] | Potency [4] | Potency [5] | Potency [6] | Potency [7] | Potency [8] | Potency [9] | Potency [10] | Potency [11] | Potency [12] | Potency [13] | Potency [14] | Potency [15] | Potency [16] | Potency [17] | Potency [18] | Potency [19] | Potency [20]
1 | Cc1ccc(N)c(N)c1 | inactive | 4.87 µM (active) and 68.6 µM (active) | inactive | inactive | inactive | inactive | inactive | inactive | inactive | inactive | inactive | inactive | inactive | inactive | inactive | inactive | inactive | – | – | –
2 | c1ccc(-c2cccc(-c3ccccc3)c2)cc1 | inactive | 21.9 µM (active) and 27.3 µM (active) | inactive | inactive | inactive | inactive | inactive | inactive | inactive | inactive | inactive | inactive | inactive | inactive | inactive | inactive | inactive | inactive | inactive | –
3 | O=S(=O)(c1ccccc1)c1ccccc1 | inactive | inactive | inactive | inactive | inactive | inactive | inactive | inactive | inactive | inactive | inactive | inactive | inactive | inactive | inactive | – | inactive | inactive | inactive | –
4 | Oc1ccc(-c2ccccc2)cc1 | inactive | 61.1 µM (active) | inactive | inactive | inactive | inactive | inactive | inactive | inactive | inactive | inactive | inactive | inactive | inactive | inactive | inactive | inactive | – | 60.3 µM (active) and inactive | inactive
5 | N#CN=C(N)N | inactive | inactive | inactive | inactive | inactive | inactive | inactive | inactive | inactive | inactive | inactive | inactive | inactive | inactive | inactive | inactive | inactive | inactive | inactive | –
6 | OCCSSCCO | inactive | inactive | inactive | inactive | inactive | inactive | inactive | inactive | inactive | inactive | inactive | inactive | inactive | inactive | – | inactive | inactive | inactive | – | –
7 | CC(C(=O)c1ccccc1)N(C)C (stereo not given) | inactive | inactive | inactive | inactive | inactive | inactive | inactive | inactive | inactive | inactive | inactive | inactive | inactive | inactive | inactive | – | inactive | inactive | inactive | –
8 | O=C(O)C(Cl)(Cl)Br | inactive | inactive | inactive | inactive | inactive | inactive | inactive | inactive | inactive | inactive | inactive | inactive | inactive | inactive | inactive | inactive | inactive | inactive | inactive | –
9 | COc1ccc(C=O)cc1OC | inactive | 69.3 µM (active) and inactive | inactive | inactive | inactive | inactive | inactive | inactive | inactive | inactive | inactive | inactive | inactive | inactive | inactive | inactive | – | – | inactive | inactive
10 | CCN(N=O)C(N)=O | inactive | inactive | inactive | inactive | inactive | inactive | inactive | inactive | inactive | inactive | inactive | inactive | inactive | – | inactive | inactive | inactive | inactive | inactive | inactive
11 | CCCCC(CC)COC(=O)c1ccc(C(=O)OCC(CC)CCCC)c(C(=O)OCC(CC)CCCC)c1 (stereo not given) | inactive | inactive | inactive | inactive | inactive | inactive | inactive | inactive | inactive | inactive | inactive | inactive | inactive | inactive | inactive | inactive | inactive | inactive | inactive | –
12 | CN1CC[C@]23c4c5ccc(O)c4O[C@H]2[C@@H](O)CC[C@H]3[C@H]1C5 | inactive | inactive | inactive | inactive | inactive | inactive | inactive | inactive | inactive | inactive | inactive | inactive | inactive | inactive | inactive | – | – | – | – | inactive
13 | CC1(C)C(=O)NC(=O)NC1=O | inactive | inactive | inactive | inactive | inactive | inactive | inactive | inactive | inactive | inactive | inactive | inactive | inactive | – | inactive | inactive | inactive | inactive | inactive | inactive
14 | CCCN(CCC)N=O | inactive | inactive | inactive | inactive | inactive | inactive | inactive | inactive | inactive | inactive | inactive | inactive | inactive | – | inactive | inactive | inactive | inactive | inactive | inactive
15 | Cc1cc(Cl)ccc1O | inactive | inactive | inactive | inactive | inactive | inactive | inactive | inactive | inactive | inactive | inactive | inactive | inactive | inactive | inactive | inactive | inactive | inactive | inactive | –
